In the library only some 2.7% were active in any assay of this set; here they are far more common.
TRPM1 prom inh = inhibitors of MITF-driven TRPM1 promoter in melanoma cells; SK-MEL-5 TRPM1 promoter luciferase, 24 h; inhibition, % at 12.5 µM; actives 0.83% (n = 330,000); AID 488899;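 active = mean inhibition across replicates of 60% or more, whatever share of single replicates reaches that level; inconclusive = some that reach 60%, reason not given; inactive = mean inhibition across replicates below 60%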
Shn3 3UTR inh = inhibitors of Schnurri-3 3'UTR reporter in osteoblasts; Clone20 osteoblast Shn3 3'UTR firefly luciferase, 24 h; inhibition, % at 12.5 µM; actives 0.52% (n = 360,000); AID 588674;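 active = mean inhibition of at least 75% with every replicate also reaching 75%; inconclusive = mean inhibition at least 75% but some replicate below; inactive = mean inhibition below 75%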;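 also: 0% = median of neutral control wells and 100% = pilot-screen positive control compound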
CF NFkB inh = blocks PAF-induced NF-kB reporter in cystic fibrosis cells. KKLEB NF-kB-GFP reporter, GFP fluorescence overnight. inhibition, % at 5 µM. actives 0.86% (n = 360,000);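 active = at least 50% inhibition at 5 µM, scaled per plate between neutral and stimulator controls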;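 also: PAF is a Pseudomonas aeruginosa culture filtrate used as stimulus; plate controls were PAF-stimulated DMSO wells for no effect and unstimulated DMSO wells for full effect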
Peg3 promoter = Peg3 promoter activity inhibition. actives 1.7% (n = 360,000). AID 588405. HeLa PEG-Prom luciferase reporter, luminescence, overnight. inhibition, % at 20 µM;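 active = inhibition of at least 50% at 20 µM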
KKLEB cytotox = reduces viability of KKLEB cystic fibrosis airway cells; KKLEB CF airway cells viability, ATPlite luminescence, overnight; active compounds read low; cells stimulated with P. aeruginosa culture filtrate; activity change (cytotoxicity), % at 5 µM; actives 0.36% (n = 360,000); AID 602141;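 active = corrected activity change at or below -50% at 5 µM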
HIF-2a inh = inhibitors of HIF-2a | AID 624352 | 786-0 RCC cells HIF-2a reporter, luciferase luminescence, overnight | actives 0.72% (n = 360,000) | inhibition, % at 18.8 µM;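 active = inhibition of the luminescence signal of 40% or more relative to plate controls, in a single-dose primary screen at 18.75 µM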
Active calls of the source: *; ? = inconclusive; / = no result given.

SMILES	TRPM1 prom inh	Shn3 3UTR inh	CF NFkB inh	Peg3 promoter	KKLEB cytotox	HIF-2a inh
Cc1cccc(C)c1NC(=O)Nc1nc(C(N)c2ccccc2Cl)cs1 (configuration not stated)	/	-16	2	2	-3	20
O=[N+]([O-])c1cc(CN2CCN(c3ccccc3)CC2)c(O)c2ncccc12	75*	90*	6	59*	9	17
COc1cccc2oc3ccc(C#CC4(N)CCCCC4)cc3c(=O)c12	23	-90	-23	60*	-21	-167
CCC1(OC(=O)CN(C)C)C(=O)OCc2c1cc1n(c2=O)Cc2cc3c(N)cccc3nc2-1 (configuration not stated)	67*	-6	32	39	-56*	13
CC(C)C1CC(CCNCc2ccc(N(C)C)cc2)(c2ccccc2)CCO1 (configuration not stated)	73*	1	13	59*	-5	0
COc1cc(/C=C2\COC/C(=C\c3cc(OC)c(OC)c(OC)c3)C2=O)cc(OC)c1OC	92*	96*	93*	105*	-67*	93*
CN(C)C(=O)c1ccc(NC(=O)c2ccc(-c3ccc(Cl)cc3)o2)cc1	-18	57	-2	-19	-9	-16
COc1ccccc1CNC(=O)CN(CCc1ccccc1)S(C)(=O)=O	2	-11	14	0	-6	19
O=C(NC1CCCCC1)C(c1cccs1)N(C(=O)Cc1c[nH]c2ccccc12)c1ccc(F)cc1 (configuration not stated)	18	7	9	85*	14	6
COc1cccc(-n2nc(C(N)=O)c(O)cc2=O)c1	5	-11	-5	4	7	10
c1ccc(CC2CCN(c3ncnc4sccc34)CC2)cc1	-1	90*	-6	-44	4	-65
CC(C)(C)OC(=O)NCCCCCNC(=O)c1nc[nH]c1C(=O)NCCCCCNC(=O)OC(C)(C)C	54	44	19	64*	-25	-1
CC1=NN(C(N)=S)C(=O)C1N=Nc1cccc(C(=O)O)c1 (configuration not stated)	19	15	0	28	4	46*
Cc1cc(C)c2cc(C#N)c(N3CCCN(C(=S)NCCCN(C)C)CC3)nc2c1	88*	12	4	104*	4	10
Cc1ccc(S(=O)(=O)N2CCCCC2)cc1NS(=O)(=O)c1ccccc1F	6	95*	10	0	5	7
Cc1cccc(C(=O)O/N=C(\N)Cc2ccc([N+](=O)[O-])cc2)c1	5	-3	-13	3	3	-7
CCc1ccc(-c2nc(CN3CCC(C(=O)NCCN(CC)c4ccccc4)CC3)c(C)o2)cc1	67*	60	1	108*	-9	-49
CC(=O)C1(O)CCC2C3CC(C)C4=CC(=O)C=CC4(C)C3(F)C(O)CC21C (configuration not stated)	-6	-3	71*	-7	36	21
O=C(c1nn2c(C(F)(F)F)cc(-c3ccco3)nc2c1Br)N1CCCc2ccccc21	3	25	18	60*	-21	32
C/C(=N\NC(=O)c1cc(C)[nH]n1)c1cccs1	-15	-12	15	-35	-4	-72
COc1ccc(C(=O)O/N=C(\N)c2ccccc2)cc1	-44	-3	-8	31	5	-189
COc1cc(/C=C/C(=O)O)ccc1O	/	0	-16	7	1	20
C[C@H](CO)N1C[C@H](C)[C@@H](CN(C)C(=O)c2ccc3c(c2)OCO3)Oc2cc(/C=C/c3ccccc3)ccc2S1(=O)=O	/	13	7	62*	8	-8
CC(=O)c1ccc2ccccc2c1OC(=O)c1ccncc1	/	24	9	-10	-2	-11
CCCn1nnc(NC(=O)/C=C/c2ccccc2)n1	1	-25	-22	-8	-1	-34
C[C@]12CCC(=O)C=C1CCC1C2CC[C@@]2(C)C1CCC21OCCO1 (some centres not stated)	10	60	6	23	-3	8

Source: PubChem
